According to PubChem BioAssay AID463190 (Sanford-Burnham Center for Chemical Genomics, 2010):
In all, about 330,000 compounds went through this assay and about 7,300 (2.2%) were called active.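 How the source made its calls: active means inhibition of at least 40%; inactive means the rest.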 The sample as a whole holds a higher share of actives than the screen did.

Test: growth inhibition of tim10-1 ts yeast – luminescence, uHTS, primary screen (AID 463190);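 further: mutant grown at 25 °C; 0% = DMSO wells with yeast and 100% = wells holding no yeast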
Settings: S. cerevisiae tim10-1 ts strain growth, BacTiter-Glo, 24 h; at 20 µM; active compounds read high

**Q.** With C/C(=N/O)c1ccc(N2C(=O)C3C4C=CC(C3C2=O)C2C3C(=O)N(c5ccc(/C(C)=N/O)cc5)C(=O)C3C42)cc1 (stereo not drawn) as the compound, how does the inhibition read?
**A.** 6.62% (inactive)

**Q.** With COc1cc(C(=O)NCC(=O)NCCSc2ccc(Br)cc2)cc(OC)c1OC as the compound, how does the inhibition read?
**A.** 9.46% (inactive)

**Q.** Which inhibition does the source give for O=[N+]([O-])c1cc(C(F)(F)F)ccc1NN=C1CCCC1 here?
**A.** -6.28% (inactive)

**Q.** For N#C/C(=C\c1ccc(N2CCOCC2)o1)C(=O)N1CCOCC1, which inhibition is on record?
**A.** 9.56% (inactive)

**Q.** For COC(=O)c1cccc(N(C(=O)c2ccco2)C(C(=O)NC2CCCC2)c2ccco2)c1 (stereo not drawn), which inhibition is on record?
**A.** 3.43% (inactive)

**Q.** With COc1ccc(NC(=O)CN(C)C(=O)CNC(=O)C2CCCCC2)cc1 as the compound, how does the inhibition read?
**A.** 3.37% (inactive)

**Q.** For N/C(=N\OC(=O)CC1CCCCC1)c1ccccc1, which inhibition is on record?
**A.** 49.3% (active)

**Q.** Which inhibition does the source give for Cc1ccc(-c2cn3cc(C)ccc3n2)cc1 here?
**A.** 51.8% (active)

**Q.** Which inhibition does the source give for COc1ccccc1Nc1nc(N)nc(CSC(=S)N2CCOCC2)n1 here?
**A.** 23.3% (inactive)

**Q.** With COc1ccc(C(C(=O)NC2CCCCC2)N(C(=O)Cc2c[nH]c3ccccc23)c2ccccc2)cc1OC (stereo not drawn) as the compound, how does the inhibition read?
**A.** 13.4% (inactive)

**Q.** Which inhibition does the source give for COc1ccc(CCNC(=O)c2ccc(CS(=O)(=O)c3ccc(Br)cc3)o2)cc1OC here?
**A.** 24.5% (inactive)

**Q.** Which inhibition does the source give for CCN(CC)CCN(C(=O)c1cc(Cl)sc1Cl)c1nc2cc3c(cc2s1)OCO3 here?
**A.** 36.6% (inactive)

**Q.** For COc1ccc(CCNc2nc3ccc(C)cc3n3cnnc23)cc1OC, which inhibition is on record?
**A.** 2.87% (inactive)

**Q.** Which inhibition does the source give for C=CCn1c(SCC(=O)NC)nnc1C12CC3CC(CC(C3)C1)C2 here?
**A.** 11.2% (inactive)

**Q.** For Cc1ccccc1C(=O)NNC(=O)CN1C(=O)c2ccccc2C1=O, which inhibition is on record?
**A.** 23.4% (inactive)

**Q.** Which inhibition does the source give for CCN(CC(=O)NCc1cccs1)c1nnnn1-c1ccccc1 here?
**A.** -19.2% (inactive)

**Q.** With CCC(=O)c1cn(CCOc2ccccc2OC)c2ccccc12 as the compound, how does the inhibition read?
**A.** 4.25% (inactive)

**Q.** For CCC1(CC)NC(=O)N(Cc2nc3ccccc3s2)C1=O, which inhibition is on record?
**A.** 9.64% (inactive)

**Q.** With COc1ccc(C(=O)Nc2nc(-c3ccc(OC)cc3)c(-c3ccc([N+](=O)[O-])cc3)s2)cc1 as the compound, how does the inhibition read?
**A.** 14.1% (inactive)

**Q.** Which inhibition does the source give for CC(Oc1cccc(NC(=O)c2cccs2)c1)C(=O)c1ccccc1 (stereo not drawn) here?
**A.** 27.6% (inactive)

**Q.** With O=Cc1ccc(OCc2cn3ccccc3n2)cc1 as the compound, how does the inhibition read?
**A.** -8% (inactive)

**Q.** Which inhibition does the source give for COc1ccc(C(=O)N2CC3(C)CC2CC(C)(C)C3)cc1OC (stereo not drawn) here?
**A.** 19.6% (inactive)

**Q.** For CCCCCCC(=O)N(O)C1CC(=O)N(c2ccccc2)C1=O (stereo not drawn), which inhibition is on record?
**A.** 33.7% (inactive)

**Q.** For CCc1cc(C(=O)Nc2nnc(C3CC3)s2)sc1C, which inhibition is on record?
**A.** 14.7% (inactive)

**Q.** With COc1cc(C(=O)OCc2cc(=O)n3ccsc3n2)ccc1OC(C)C as the compound, how does the inhibition read?
**A.** -4.26% (inactive)

**Q.** Which inhibition does the source give for O=C(COc1cccc(F)c1)Oc1ccc(C(=O)c2ccccc2)cc1 here?
**A.** -0.003% (inactive)

**Q.** For Cc1ccc(N2C(=O)C3C4C=CC(CC4)C3C2=O)cc1Br (stereo not drawn), which inhibition is on record?
**A.** 6.71% (inactive)

**Q.** Which inhibition does the source give for O=C(CC(O)(C(F)(F)F)C(F)(F)F)Nc1ccc(Cl)c(Cl)c1 here?
**A.** 85.2% (active)

**Q.** With Cc1cccc(OCC(O)Cn2c(N3CCCCC3)nc3c2c(=O)[nH]c(=O)n3C)c1 (stereo not drawn) as the compound, how does the inhibition read?
**A.** 12.9% (inactive)

**Q.** With O=C(Nc1cc(-c2nn(CC(=O)N3CCCCC3)c(=O)c3ccccc23)ccc1N1CCOCC1)c1ccc(Cl)cc1 as the compound, how does the inhibition read?
**A.** 5.87% (inactive)

**Q.** With COc1ccccc1-c1cnn2c(N3CCOCC3)cc(C)nc12 as the compound, how does the inhibition read?
**A.** 4.69% (inactive)

**Q.** For C=Cn1c(C(=O)O)ccc1-c1ccc(OC)cc1, which inhibition is on record?
**A.** 4.85% (inactive)

**Q.** Which inhibition does the source give for COc1ccccc1-n1ccnc(SCC(=O)NC2CCCCC2)c1=O here?
**A.** 43.2% (active)

**Q.** Which inhibition does the source give for Brc1ccc(C2=CC(c3ccco3)n3ncnc3N2)cc1 (stereo not drawn) here?
**A.** 48.2% (active)

**Q.** For O=C(CCNS(=O)(=O)c1ccccc1C(F)(F)F)Nc1ccncc1, which inhibition is on record?
**A.** -1.52% (inactive)

**Q.** Which inhibition does the source give for Cn1c(CN2CCOCC2)nc2cc(NC(=O)c3ccc(Cl)cc3)ccc21 here?
**A.** 15.9% (inactive)

**Q.** For Cc1cc(CNCc2c(C(=O)N(C)Cc3ccccc3)nc3ccccn23)nn1C, which inhibition is on record?
**A.** 10.5% (inactive)

**Q.** Which inhibition does the source give for COc1ccc(/C=N/Nc2ncnc3sc4c(c23)CCCC4)cc1O here?
**A.** 40.7% (active)

**Q.** For CCc1ccc(S(=O)(=O)N/N=C\c2ccc([N+](=O)[O-])o2)cc1, which inhibition is on record?
**A.** 30.4% (inactive)

**Q.** With COc1cc(C2C(C(=O)Nc3ccccc3OC)=C(C)Nc3ncnn32)ccc1O (stereo not drawn) as the compound, how does the inhibition read?
**A.** 8.15% (inactive)

**Q.** Which inhibition does the source give for O=C(Nc1ccc(Br)cn1)c1ccc([N+](=O)[O-])cc1Cl here?
**A.** 7.02% (inactive)

**Q.** Which inhibition does the source give for Cn1c(N)c(C(=O)COC(=O)/C=C/c2cccc(C(F)(F)F)c2)c(=O)n(C)c1=O here?
**A.** 17.7% (inactive)

**Q.** For O=C(c1cccc(C(=O)N2CCN(c3ccc(F)cc3)CC2)c1)N1CCN(c2ccc(F)cc2)CC1, which inhibition is on record?
**A.** 40.1% (active)

**Q.** Which inhibition does the source give for C=CCNC(=S)N1CCN(CCN=Cc2c(C)[nH]n(-c3ccc([N+](=O)[O-])cc3)c2=O)CC1 here?
**A.** 43.4% (active)

**Q.** With O=C1CSC(=S)N1c1ccc(O)cc1 as the compound, how does the inhibition read?
**A.** -38.8% (inactive)

**Q.** With Cc1cccc(OCC(=O)NCCNC(=O)c2cccnc2)c1 as the compound, how does the inhibition read?
**A.** -27.3% (inactive)

**Q.** Which inhibition does the source give for O=C(COC(=O)CCOc1ccccc1)Nc1cc(S(=O)(=O)N2CCCCC2)ccc1Cl here?
**A.** 46.3% (active)

**Q.** With COc1ccc(C(=O)/C=C/c2ccc(-c3ccccc3)cc2)cc1CSCC(=O)O as the compound, how does the inhibition read?
**A.** 41.5% (active)

**Q.** With COc1cc(C=O)ccc1Oc1nnnn1-c1ccccc1 as the compound, how does the inhibition read?
**A.** 22.8% (inactive)

**Q.** With COCCN(Cc1ccccc1)C(=O)Cc1ccc(S(=O)(=O)N2CCOCC2)s1 as the compound, how does the inhibition read?
**A.** 18.8% (inactive)

**Q.** Which inhibition does the source give for COC(=O)Cc1ccc(NC(=S)NCc2ccccc2)cc1 here?
**A.** 21.8% (inactive)

**Q.** For Cc1ccccc1NC(=S)NC(=O)Cc1ccc(Cl)cc1, which inhibition is on record?
**A.** 22.6% (inactive)

**Q.** Which inhibition does the source give for CCCC1OC23CCCCC2C(C#N)(C#N)C1(C#N)C(=N)O3 (stereo not drawn) here?
**A.** 13% (inactive)

**Q.** With O=C(Nc1ccc(F)cc1)C1CCN(C(=O)c2ccc([N+](=O)[O-])cc2)CC1 as the compound, how does the inhibition read?
**A.** 2.2% (inactive)

**Q.** Which inhibition does the source give for O=C(O)c1cccc(NC(=S)N/N=C/c2c[nH]c3ccccc23)c1 here?
**A.** 19% (inactive)

**Q.** For CC(C)c1ccc(/C=C2\NC(=O)NC2=O)cc1, which inhibition is on record?
**A.** 10.2% (inactive)

**Q.** With Nc1nc(CC(=O)CSc2ccc(Cl)cc2)nc(Nc2ccc(F)cc2)n1 as the compound, how does the inhibition read?
**A.** 1.48% (inactive)

**Q.** With Cc1ccc(S(=O)(=O)NCCC(=O)NCc2ccc(Cl)cc2)cc1C as the compound, how does the inhibition read?
**A.** 8.85% (inactive)

**Q.** With N#CC(C(N)=O)=C1CCC2(CC1)OCCCCO2 as the compound, how does the inhibition read?
**A.** 17.1% (inactive)

**Q.** For N#C/C(=C\c1cccnc1)C(=O)Nc1ccc(SC(F)F)cc1, which inhibition is on record?
**A.** 52.5% (active)

**Q.** Which inhibition does the source give for COC(=O)/C=C/C(=O)NCc1ccco1 here?
**A.** -3.84% (inactive)

**Q.** With COc1ccc(OC)c(/C(C)=N\NC(=O)c2cc3cc(Cl)ccc3n2C)c1 as the compound, how does the inhibition read?
**A.** 14.6% (inactive)

**Q.** For COc1cc([N+](=O)[O-])ccc1NC(=O)COC(=O)CCOc1ccc(C)cc1, which inhibition is on record?
**A.** 50.3% (active)
